Source: PubChem BioAssay (Broad Institute)
NOMO-1 viab – STK33 inhibitor candidate reducing NOMO-1 cell viability | NOMO-1 AML viability, CellTiter-Glo luminescence, 72 h | inhibition, % (test concentration not listed) | 37,000 compounds, 7.5% hits; in the data active = inhibition above about 80%
Shh pathway inh – blocks Sonic Hedgehog signaling; Shh-LIGHT2 Gli-luciferase reporter, 30 h; inhibition, % (concentration not given with the values); 22,000 compounds, 2.1% hits; AID 2313;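 active = mean inhibition across valid replicates above about 65%, limit read from the data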;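 note: pathway switched on by Shh-conditioned medium diluted 1 in 25 in low serum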
PD-1 reverse act – reversal of PD-1 mediated T-cell inhibition; primary human CD4 T cells, PD-L1 beads, CellTiter-Glo 96 h; activation, % (no concentration beside the values); 29,000 tested, under 10 active; AID 2316; call rule not given here;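 note: 0% = median vehicle wells and 100% = positive control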
MITF inh – MITF inhibition. TRPM1 promoter luciferase, luminescence, 24 h. inhibition, % (no concentration beside the values). 37,000 compounds, 0.28% hits. AID 2240; in the data active = inhibition above about 85%;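 note: human melanocyte line stably carrying TRPM1 promoter luciferase reporter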
* hit, by the source's call; ? = inconclusive; nt = not tested or not shown; ! = a repeat was not active. Shown are actives, neighbours in structure and some others; about 8.1% of the full set was active somewhere.

SMILES	NOMO-1 viab	Shh pathway inh	PD-1 reverse act	MITF inh
CC1OC(OCC2OC(Oc3cc(O)c4c(=O)c(-c5ccc(O)cc5)coc4c3)C(O)C(O)C2O)C(O)C(O)C1OC1OC(CO)C(O)C(O)C1O (stereo unspecified)	3	-1	1	7
C[C@H]1CN([C@@H](C)CO)C(=O)Cc2cc(NS(=O)(=O)c3ccc(Cl)cc3)ccc2O[C@@H]1CN(C)Cc1ccc(Cl)c(Cl)c1	84*	40	-1	27
CC(C)NC(=O)Nc1ccc2c(c1)CC(=O)N([C@@H](C)CO)C[C@H](C)[C@@H](CN(C)Cc1ccc(-c3ccccc3)cc1)O2	18	-7	-2	6
O=C(/C=C/c1ccc(O)cc1)CC(=O)/C=C/c1ccc(O)cc1	108*	11	-1	-1
Cc1noc(C)c1NC(=O)N(C)C[C@@H]1Oc2c(NC(=O)c3ccc(-c4nccs4)cc3)cccc2C(=O)N([C@H](C)CO)C[C@@H]1C	18	7	1	-1
C[C@@H]1CN([C@H](C)CO)C(=O)Cc2cc(NC(=O)CCN3CCOCC3)ccc2O[C@@H]1CN(C)CC1CCCCC1	7	0	nt	-9
C[C@H](CO)N1C[C@H](C)[C@@H](CN(C)S(=O)(=O)c2ccc(Cl)cc2)Oc2c(cccc2N(C)C)C1=O	15	-24	-2	10
C[C@H](CO)N1C[C@H](C)[C@@H](CN(C)S(=O)(=O)c2ccc(Cl)cc2)Oc2ccc(NC(=O)CCCCCC(=O)Nc3ccccc3N)cc2C1=O	21	nt	1	18
C[C@H](CO)N1C[C@H](C)[C@@H](CN(C)Cc2ccc(Oc3ccccc3)cc2)Oc2c(NC(=O)C3CCCCC3)cccc2C1=O	88*	47	-3	48
C=CCc1ccc(O[C@@H]2O[C@H](CO)[C@@H](O)[C@H](O)[C@H]2O)c(O[C@@H]2O[C@H](CO)[C@@H](O)[C@H](O)[C@H]2O)c1	120*	-5	-1	10
O=[N+]([O-])c1cccc(NC(=S)NCc2cn(-c3ccccc3)nc2-c2ccccc2)c1	97*	nt	0	76
Cc1ccc(S(=O)(=O)N(C)C[C@@H]2Oc3ccc(NC(=O)Nc4ccc(C(F)(F)F)cc4)cc3C(=O)N([C@H](C)CO)C[C@@H]2C)cc1	115*	17	-2	65
C[C@H](CO)N1C[C@H](C)[C@H](CN(C)S(=O)(=O)c2cccs2)Oc2ccc(NC(=O)Nc3ccc(C(F)(F)F)cc3)cc2CC1=O	123*	nt	nt	21
COc1ccc(S(=O)(=O)N(C)C[C@@H]2OCCCC[C@@H](C)Oc3ccc(NS(=O)(=O)c4ccc(Cl)cc4)cc3C(=O)N([C@H](C)CO)C[C@@H]2C)cc1	94*	14	nt	48
CCc1ccc(/C(C#N)=C/C=C/c2ccccc2)cc1	115*	-148	-1	-7
C[C@H](CO)N1C[C@H](C)[C@H](CN(C)C(=O)Nc2cccc3ccccc23)Oc2ccc(NC(=O)C3CC3)cc2C1=O	39	nt	nt	3
COc1ccc(C2C(C(=O)c3cccs3)C(=O)C(=O)N2CCCN2CCOCC2)cc1 (stereo unspecified)	25	nt	-1	-49
C[C@H]1CN([C@@H](C)CO)C(=O)Cc2cc(NS(=O)(=O)c3ccc(F)cc3)ccc2O[C@H]1CN(C)Cc1ccccc1	24	21	0	5
Cn1c(N2C(=O)c3cccc4cccc(c34)C2=O)nc2ccccc21	16	86*	0	-25
COc1ccc(CN2C(=O)C(O)(CC(=O)c3cccs3)c3ccccc32)cc1OC (stereo unspecified)	106*	nt	0	5
CC(C)NC(=O)Nc1ccc2c(c1)CC(=O)N([C@@H](C)CO)C[C@H](C)[C@H](CN(C)Cc1ccc3c(c1)OCO3)O2	11	-18	1	-4
O=C1Cc2c([nH]c3ccc(Br)cc23)-c2ccccc2N1	89*	-1	5	-34
C[C@H]1CN([C@@H](C)CO)C(=O)c2cc(NC(=O)Nc3ccc(F)cc3)ccc2O[C@H]1CN(C)Cc1ccncc1	100*	nt	-2	-9
Cc1cc([N+](=O)[O-])ccc1NC(=O)CN1C(=O)COc2ccc(Cl)cc21	31	nt	-1	-3
O=C(Nc1ccccc1C(=O)O)c1cccc(S(=O)(=O)Nc2cccc(C(F)(F)F)c2)c1	21	nt	0	6
SMILES	NOMO-1 viab	Shh pathway inh	PD-1 reverse act	MITF inh
COc1ccc2c(c1OC)C(=O)O[C@@H]2[C@H]1c2c(cc3c(c2OC)OCO3)CCN1C	31	43	1	-20
C[C@@H]1CN([C@H](C)CO)C(=O)Cc2cc(NC(=O)Nc3cccc4ccccc34)ccc2O[C@@H]1CN(C)Cc1ccc2c(c1)OCO2	116*	32	-1	24
C[C@H](CO)N1C[C@H](C)[C@@H](CN(C)Cc2ccc(-c3ccccc3)cc2)Oc2ccc(NS(=O)(=O)c3ccc(Cl)cc3)cc2C1=O	62	27	-1	2
COc1cc(NC(=O)Cn2nc(C(F)(F)F)c(Cl)c2C)cc([N+](=O)[O-])c1	114*	nt	-6	58
C[C@@H]1CN([C@@H](C)CO)C(=O)Cc2cc(NC(=O)Nc3ccc(C(F)(F)F)cc3)ccc2O[C@@H]1CN(C)CC1CCCCC1	104*	-2	2	8
CC1=Nc2ccc(Br)cc2C(c2ccccc2)N1CC(=O)NN (stereo unspecified)	19	-15	-1	-3
C[C@H]1CN([C@@H](C)CO)C(=O)Cc2cc(NC(=O)Cc3ccccc3)ccc2O[C@H]1CN(C)C(=O)Nc1ccc(C(F)(F)F)cc1	16	?	-1	0
C[C@@H]1CN([C@@H](C)CO)C(=O)c2cccc(NC(=O)Nc3ccc(C(F)(F)F)cc3)c2O[C@@H]1CN(C)Cc1ccccc1	89*	-23	-3	-26
C[C@@H]1CN([C@@H](C)CO)C(=O)c2cccc(NC(=O)c3nc4ccccc4s3)c2O[C@@H]1CN(C)Cc1ccc(C(F)(F)F)cc1	99*	-16	-4	8
COc1ccc(S(=O)(=O)Nc2ccc3c(c2)C(=O)N([C@H](C)CO)C[C@H](C)[C@@H](CN(C)Cc2ccc(Oc4ccccc4)cc2)O3)cc1	66	37	0	6
Cc1ccc(S(=O)(=O)N(C)C[C@@H]2Oc3c(NC(=O)C4CCCCC4)cccc3C(=O)N([C@@H](C)CO)C[C@H]2C)cc1	21	-16	nt	0
CC1=CC(C)C2(COC(=O)Nc3ccccc3)COC(c3cccnc3)C1C2C (stereo unspecified)	105*	92*	0	53
C[C@H]1CN([C@@H](C)CO)C(=O)Cc2cc(NC(=O)Nc3ccc(F)cc3)ccc2O[C@H]1CN(C)Cc1ccc(-c2ccccc2)cc1	110*	1	0	-10
C[C@H](CO)N1C[C@H](C)[C@H](CN(C)C(=O)Nc2ccc3c(c2)OCO3)Oc2ccc(NC(=O)Nc3ccc4c(c3)OCO4)cc2C1=O	10	-5	0	-9
Cc1ccccc1NC(=O)CCC(=O)OC1CCC(C(C)(C)C)CC1 (stereo unspecified)	93*	29	0	-11
C[C@H]1CN([C@@H](C)CO)C(=O)c2cc(NC(=O)Cc3ccccc3)ccc2O[C@H]1CN(C)S(=O)(=O)c1ccc(F)cc1	12	16	-1	2
OC[C@H]1O[C@@H](n2cnc3c(NCc4ccco4)ncnc32)[C@H](O)[C@@H]1O	108*	98*	nt	-5
C[C@H]1CN([C@@H](C)CO)C(=O)Cc2cc(NC(=O)Nc3ccc(C(F)(F)F)cc3)ccc2O[C@@H]1CN(C)CC1CC1	11	24	2	-11
COc1ccc(NC(=O)Nc2cccc3c2O[C@H](CN(C)C(=O)Nc2ccc(C(F)(F)F)cc2)[C@H](C)CN([C@H](C)CO)C3=O)cc1	7	-8	-1	0
